An excerpt weighted towards active compounds, which were near 5.2% of everything screened.
NRP1-CendR mod = modulators of CendR peptide binding to NRP-1, primary screen, biochemical, fluorescence polarization, uHTS | Neuropilin-1 (Homo sapiens), O14786 | FAM-RPARPAR peptide binding to NRP-1 | inhibition, % at 25 µM | 360,000 compounds, 0.85% hits;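 active means inhibition or corrected inhibition above about 18%, plus a signal ratio from 0.5 to 1.5, limit read from the data, passing the limit was not always enough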
Target sequence (O14786 whole entry, looked up): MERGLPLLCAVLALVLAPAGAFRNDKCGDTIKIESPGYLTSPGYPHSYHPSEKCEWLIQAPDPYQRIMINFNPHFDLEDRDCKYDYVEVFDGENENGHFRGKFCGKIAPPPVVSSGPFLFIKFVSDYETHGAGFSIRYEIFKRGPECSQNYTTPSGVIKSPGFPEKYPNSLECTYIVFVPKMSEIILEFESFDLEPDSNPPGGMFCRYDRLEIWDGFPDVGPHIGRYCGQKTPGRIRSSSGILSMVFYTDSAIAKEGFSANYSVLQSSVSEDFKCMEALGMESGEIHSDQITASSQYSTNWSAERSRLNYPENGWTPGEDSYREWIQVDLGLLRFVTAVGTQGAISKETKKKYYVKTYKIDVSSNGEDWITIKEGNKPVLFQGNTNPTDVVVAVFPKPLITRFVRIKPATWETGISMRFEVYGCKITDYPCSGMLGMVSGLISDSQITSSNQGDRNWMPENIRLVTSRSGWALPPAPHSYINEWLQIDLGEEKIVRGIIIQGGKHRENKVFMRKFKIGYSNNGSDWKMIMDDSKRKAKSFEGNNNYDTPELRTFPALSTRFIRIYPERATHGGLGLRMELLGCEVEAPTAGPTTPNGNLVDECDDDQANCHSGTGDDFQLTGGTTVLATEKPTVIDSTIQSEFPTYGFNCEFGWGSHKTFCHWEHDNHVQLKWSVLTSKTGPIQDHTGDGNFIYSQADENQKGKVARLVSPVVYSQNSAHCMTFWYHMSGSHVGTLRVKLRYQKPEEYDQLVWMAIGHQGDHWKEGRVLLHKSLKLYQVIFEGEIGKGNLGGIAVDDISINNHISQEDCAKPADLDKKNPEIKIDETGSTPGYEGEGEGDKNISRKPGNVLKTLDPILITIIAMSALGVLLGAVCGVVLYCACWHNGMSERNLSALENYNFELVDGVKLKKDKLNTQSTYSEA
ALR inh = inhibitors of human ALR sulfhydryl oxidase, primary screen, biochemical, H2O2 detection, HRP-luminol luminescence, single point; purified ALR, DTT oxidation; inhibition, % (no concentration beside the values); 290,000 compounds, 3.8% hits;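 active means mean replicate inhibition above about 79%, with every replicate also reaching it, limit read from the data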
CR mimetic SO = reduction of superoxide in aged yeast, primary screen, HTS. S. cerevisiae aged cells, superoxide DHE fluorescence; active compounds read low. superoxide response (% of plate mean), % at 10 µM. 330,000 compounds, 0.18% hits. AID 2690, 2010;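 active means superoxide response under a set limit, about three screen SD below normal, cut at about 65% in these data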;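 further: yeast aged for seven days with compound at 30 °C before DHE staining; 100% = average MFI of all compound-treated wells on the plate with controls excluded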
A3A deaminase = APOBEC3A ssDNA deaminase inhibitors, primary screen, selectivity assay for APOBEC3G inhibitor project, biochemical, FAM/TAMRA oligo cleavage fluorescence; inhibition, % at 20 µM; recombinant A3A, FAM/TAMRA ssDNA deamination fluorescence; 330,000 compounds, 0.41% hits;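 active means at least 40% inhibition at 20 µM here, with at most 30% in a related deaminase screen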;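 further: plate controls were A3A with DMSO for no effect and wells lacking A3A enzyme for full effect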
APOBEC3G inh = APOBEC3G DNA deaminase inhibitors, primary screen, biochemical, fluorescence, single-stranded DNA substrate, uHTS; recombinant A3G, ssDNA deamination FAM/TAMRA fluorescence; inhibition, % at 20 µM; 330,000 compounds, 0.28% hits;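 active means inhibition of at least 40% at 20 µM, with no more than 30% in the related APOBEC3A deaminase screen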;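 further: plate controls were DMSO wells with A3G for no effect and wells lacking A3G enzyme for full effect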
PfM18AAP inh = PfM18AAP inhibitors, malaria aminopeptidase, primary screen, biochemical, QFRET, recombinant enzyme; M18 aspartyl aminopeptidase (Plasmodium falciparum 3D7); H-Glu-NHMec fluorogenic cleavage; inhibition, % at 7.35 µM; 290,000 compounds, 1.2% hits; AID 1822, 2009;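 active means inhibition above the campaign mean inhibition over all tested compounds plus 3 SD, cut at about 28% in these data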;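 further: 0% = plate median of test compound wells and 100% = 2 mM ZnCl2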
* hit, by the source's call.

`CC(C)c1ccc(C(=O)NCc2ccc(Cl)cc2)cc1` gave NRP1-CendR mod -3.4, ALR inh -1.1, CR mimetic SO 97.6, A3A deaminase -2.3, APOBEC3G inh -0.9 and PfM18AAP inh 1.4.
For O=C(O)[C@H]1CCCC[C@H]1C(=O)Nc1ccc(Nc2ccccc2)cc1 the results were NRP1-CendR mod 7.3, ALR inh 98.4*, CR mimetic SO 91.7, A3A deaminase -3.9, APOBEC3G inh -0.9 and PfM18AAP inh 2.5.
`CCCN1C(=O)/C(=C/c2ccc(OCc3ccc(C(=O)O)cc3)c(OC)c2)NC1=S` gave NRP1-CendR mod -12.2, ALR inh 91.6*, CR mimetic SO 104.3, A3A deaminase -1.0 and APOBEC3G inh -5.8.
O=C(Nc1cccc(F)c1)c1cccc(S(=O)(=O)N2CCOCC2)c1 was read as NRP1-CendR mod -4.8, ALR inh -5.3, CR mimetic SO 116.2, A3A deaminase 1.7, APOBEC3G inh -1.0 and PfM18AAP inh -4.8.
COc1cc(/C=N/NC(=O)c2ccc3c(c2)OCO3)ccc1O was read as NRP1-CendR mod -7.7, ALR inh 98.7*, CR mimetic SO 105.9, A3A deaminase -1.5, APOBEC3G inh -4.5 and PfM18AAP inh 7.7.
Screening CCn1c(C)nc2cc(N)ccc21 returned NRP1-CendR mod 9.9, ALR inh 98.1*, CR mimetic SO 101.5, A3A deaminase 1.4, APOBEC3G inh 15.9 and PfM18AAP inh 1.0.
`CC(=O)Nc1ccc(C2=NN(c3ccccc3)C(c3ccccc3)C2)cc1` (stereo not drawn) gave NRP1-CendR mod 9.4, ALR inh 95.8*, CR mimetic SO 99.1, A3A deaminase -8.3, APOBEC3G inh -8.4 and PfM18AAP inh 7.4.
Screening COc1ccc(-c2nc(N=Nc3ccc(O)cc3)n[nH]2)cc1 returned NRP1-CendR mod -19.8, CR mimetic SO 94.7, A3A deaminase -0.7, APOBEC3G inh -8.6 and PfM18AAP inh 9.6.
For CCN(CC)S(=O)(=O)c1ccc(NC(=O)c2c(-c3ccccc3)noc2C)cc1 the results were NRP1-CendR mod 13.8, ALR inh 93.2*, CR mimetic SO 93.6, A3A deaminase 4.0, APOBEC3G inh 3.1 and PfM18AAP inh 6.4.
For CSc1nc2nc3c(cc2c(=O)n1-c1ccc(C)cc1)COC(C)(C)C3 the results were NRP1-CendR mod 0.5, ALR inh -6.4, CR mimetic SO 100.5, A3A deaminase 6.0, APOBEC3G inh 0.1 and PfM18AAP inh 2.0.
Screening CC1=C(C)/C(=N\OS(=O)(=O)c2ccc(C)cc2)C=CC1=O returned NRP1-CendR mod 3.7, CR mimetic SO 98.9 and PfM18AAP inh 15.2.
Screening Cc1ccc(NC(=O)CSc2nccn2Cc2ccco2)c(C)c1 returned NRP1-CendR mod 16.9, ALR inh inconclusive, CR mimetic SO 102.1, A3A deaminase 3.1, APOBEC3G inh -1.5 and PfM18AAP inh -19.7.
For O=C(CCNC(=O)c1ccc([N+](=O)[O-])cc1)NCCc1ccc(Cl)cc1 the results were NRP1-CendR mod 0.8, ALR inh -0.9, CR mimetic SO 111.8, A3A deaminase 20.2, APOBEC3G inh 5.3 and PfM18AAP inh 8.9.
CCNC(=O)C1(C)CCCN(Cc2ccccc2-c2ccccc2)C1 (stereo not drawn) was read as NRP1-CendR mod 22.7*.
`Cc1noc2ncnc(Sc3ccc(Cl)cc3)c12` gave NRP1-CendR mod 4.7, ALR inh 79.6*, CR mimetic SO 102.3, A3A deaminase -6.5, APOBEC3G inh -4.5 and PfM18AAP inh -5.2.
Screening O=C(Cc1csc(NC(=O)Nc2cccc(Cl)c2)n1)NCc1cccnc1 returned NRP1-CendR mod -2.3, CR mimetic SO 99.8, A3A deaminase -3.3 and APOBEC3G inh -13.3.
Screening Cn1c(=O)c(C(=O)CCl)c(N)n(Cc2ccccc2)c1=O returned NRP1-CendR mod 3.5, ALR inh 21.9, CR mimetic SO 118.9, A3A deaminase 0.8, APOBEC3G inh -4.3 and PfM18AAP inh 0.1.
Screening Brc1ccc(-c2csc(/N=C/N3CCCC3)n2)cc1 returned NRP1-CendR mod 6.2, ALR inh -8.4, CR mimetic SO 112.4, A3A deaminase -1.7, APOBEC3G inh -4.1 and PfM18AAP inh -5.0.
CCCCc1nc(N2CCOCC2)c(C#N)c2c1COC(C)(C)C2 was read as NRP1-CendR mod -6.2, ALR inh 99.8*, CR mimetic SO 94.8, A3A deaminase 5.5, APOBEC3G inh 8.9 and PfM18AAP inh -3.3.
`Cc1ccc(-c2nc3cc(N)ccc3o2)c(C)c1` gave NRP1-CendR mod -4.9, ALR inh 98.5*, CR mimetic SO 102.5, A3A deaminase -2.9, APOBEC3G inh -3.8 and PfM18AAP inh 4.9.
Cc1c(O)ccc(-c2[nH]ncc2-c2nc3ccccc3s2)c1O was read as NRP1-CendR mod -4.0, ALR inh 88.6*, CR mimetic SO 92.4, A3A deaminase -5.7, APOBEC3G inh -11.5 and PfM18AAP inh 10.7.
Screening O=C(CC1C(=O)NCCN1Cc1cccc(C(F)(F)F)c1)NCCc1cnccn1 (stereo not drawn) returned NRP1-CendR mod 20.9*, ALR inh -0.9, CR mimetic SO 104.8, A3A deaminase -0.7, APOBEC3G inh -4.8 and PfM18AAP inh -3.3.
Cc1ccc(N=Nc2c(O)[nH]c3ccc(F)cc23)cc1 was read as NRP1-CendR mod 134.4, ALR inh -7.8, CR mimetic SO 107.3, A3A deaminase -4.7, APOBEC3G inh 0.9 and PfM18AAP inh -3.2.
c1ccc2c(c1)OCCOCCOCCOCCOCCOc1ccccc1OCCOCCOCCO2 was read as NRP1-CendR mod 0.5, ALR inh -2.9, CR mimetic SO 91.1, A3A deaminase 10.7, APOBEC3G inh 0.3 and PfM18AAP inh -5.2.
For O=S(=O)(Nc1ccc(N2CCCCC2)cc1)c1ccc(F)cc1 the results were NRP1-CendR mod -1.6, ALR inh 98.5*, CR mimetic SO 84.0, A3A deaminase -0.8, APOBEC3G inh 22.0 and PfM18AAP inh 11.5.
For O=c1c2ccccc2ncn1Cc1cccc2ccccc12 the results were NRP1-CendR mod -7.8, CR mimetic SO 104.8, A3A deaminase -1.4, APOBEC3G inh -3.3 and PfM18AAP inh -1.6.
